# Measurements as given in PubChem BioAssay (EPA / NIEHS).
# Values joined by “and” are separate entries in the source; they are usually repeats but may differ in a detail not shown here. Equal values may be shown once. Results filed as inconclusive are left out. Active and inactive are the calls of the source. The calls were made as follows, unless noted: active = hit-call score of the fitted dose curve at least 0.9, where 1 is the maximum; inconclusive = response in the unintended direction; inactive = score below 0.9.
# Columns and labels:
# [1] = CCTE_Padilla_ZF_144hpf_TERATOSCORE: (Legacy) CCTE's 144 Hour Post-fertilization zebrafish Assay Teratoscore, Padilla Lab (AID 2283679; active = hit-call score of the fitted dose curve at least 0.9, where 1 is the maximum; inactive = score below 0.9;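 as to AC50: zebrafish embryos with chorions exposed by immersion from 6-8 hpf to 5 dpf with daily renewal; teratogenicity score from eye scoring of death hatching and malformations at 144 hpf; higher score means more developmental defects relative to DMSO baseline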)
# Procedure, shortened: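 Larvae scored by eye at 144 hpf for death, hatching and malformations after a day in clean Hanks'. Before that, daily-renewed exposure at 80 uM (0.4% DMSO, 26C) from roughly 6-8 hpf through 5 dpf, 4 embryos per chemical.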
# [2] = Tanguay_ZF_120hpf_ActivityScore_legacy: (Legacy) Oregon State University Tanguay Lab 120 Hour Post-fertilization zebrafish Assay Score for Activity (AID 2283742);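 as to AC50: dechorionated Tropical 5D wild-type zebrafish embryos held singly per well; static exposure from 6 hpf until 120 hpf at 28 °C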
# Procedure, shortened: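 In this whole-embryo screen, dechorionated zebrafish were exposed from 6 hpf until 120 hpf at 28C under a 0.64% DMSO vehicle. Developmental malformations and death were recorded by brightfield microscopy as binary endpoints.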
# [3] = target: Luciferin 4-monooxygenase (Photinus pyralis) (UniProt P08659); test: CCTE_Simmons_QuantiLum_inhib_2: CCTE's Firefly Luciferase Inhibition Assay, Simmons Lab (AID 2283767);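 as to AC50: potency for inhibitors that lower luciferase luminescence relative to DMSO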
# Procedure, shortened: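 Cell-free QuantiLum luciferase, 5 ng/well; compounds 5 nM–87.5 uM final, 8 conc, 0.5% DMSO; 30 min, 37C, dark. Detection reagent (150 uM D-luciferin, 147 uM dATP, CoA, DTT, pH 7.8 final) injected per well, kinetic luminescence. Triplicate biological replicates.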
# [4] = ACEA_AR_agonist_AUC_viability: ACEA Biosciences xCELLigence Real-Time Cell Analysis on Androgen Receptor Agonism for Viability (AID 2283775);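 as to AC50: viability read 80 hours after compound addition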
# Procedure, shortened: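 Viability endpoint from xCELLigence impedance in 22Rv1 prostate cells at 80 h. Eight-point series, 100 uM maximum final.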
# [5] = STM_H9_OrnithineISnorm_perc: Stemina devTOX quickPredict H9 human embryonic stem cell (hESC)-based Assay for Ornithine (ORN) Metabolite Biomarker, Normalized (AID 2283712; active = hit-call score of the fitted dose curve at least 0.9, where 1 is the maximum; inactive = score below 0.9;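 also: ornithine released into spent medium during last day measured by mass spectrometry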)
# Procedure, shortened: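 UPLC-HRMS readout: endogenous ornithine EIC area / 13C-ORN internal standard, then % of 0.1% DMSO median. H9 hESCs (pluripotent), 72h exposure, re-dosed with fresh media q24h; last 24-h spent media, deproteinized in 40% acetonitrile.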
# [6] = STM_H9_CystineISnorm_perc: Stemina devTOX quickPredict H9 human embryonic stem cell (hESC)-based Assay for Cystine (CYSS) Metabolite Biomarker, Normalized (AID 2283713; active = hit-call score of the fitted dose curve at least 0.9, where 1 is the maximum; inactive = score below 0.9)
# Procedure, shortened: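 UPLC-HRMS read-out: endogenous cystine peak area in spent medium, normalized to isotope-labeled internal standard and to median of 0.1% DMSO controls. Pluripotent H9 cells, 72h exposure, daily medium/compound replenishment; medium from last 24h sampled.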
# [7] = target: zebrafish Estrogen Receptor (ESR1), esr1 (gene 259252) (UniProt P57717); test: ATG_zfER1_XSP1: Attagene TRANS-FACTORIAL Multi-Species (XSP1) HepG2 Assay for zebrafish Estrogen Receptor (ESR1) (AID 2283772)
# Procedure, shortened: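 Transfect HepG2 with GAL4-UAS multi-reporter constructs; treat 24 h (medium carries 3 nM 6-alpha-fluorotestosterone); extract RNA, reverse-transcribe, PCR-amplify, FAM-label, digest with HpaI; resolve by capillary electrophoresis and compare against DMSO baseline.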
# [8] = tested on: zebrafish Estrogen Receptor (ESR2B), gene 317733; test: ATG_zfER2b_XSP1: Attagene TRANS-FACTORIAL Multi-Species (XSP1) HepG2 Assay for zebrafish Estrogen Receptor (ESR2B) (AID 2283773)
# Procedure, shortened: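 Human hepatoma HepG2, transiently transfected with multi-reporter units; exogenous zebrafish ESR2B-Gal4 activity measured. Exposure 24 h alongside 3 nM 6-alpha-fluorotestosterone to partly stimulate AR.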
# [9] = tested on: frog Estrogen Receptor (ESR2), gene 100174814; test: ATG_frER2_XSP1: Attagene TRANS-FACTORIAL Multi-Species (XSP1) HepG2 Assay for frog Estrogen Receptor (ESR2) (AID 2283774)
# Procedure, shortened: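 Multiplexed TRANS-format reporter assay in human hepatoma HepG2: chimeric nuclear receptor-Gal4 activity reported as mRNA induction at 24 h, detected by fluorescent RT-PCR products on capillary electrophoresis and fitted upward from DMSO baseline.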
# [10] = STM_H9_OrnCyssISnorm_ratio: Stemina devTOX quickPredict H9 human embryonic stem cell (hESC)-based Assay for Ornithine (ORN):Cystine (CYSS) Ratio (AID 2283714)
# Procedure, shortened: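 H9 hESC, 72h, q24h re-dose; last-day media → acetonitrile deproteinization → UPLC-HRMS. ORN:CYSS ratio from isotope-normalized EIC areas, vs 0.1% DMSO; MTX references on each plate.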
# [11] = tested on: zebrafish Androgen Receptor (AR), gene 100005148; test: ATG_zfAR_XSP1: Attagene TRANS-FACTORIAL Multi-Species (XSP1) HepG2 Assay for zebrafish Androgen Receptor (AR) (AID 2283771)
# Procedure, shortened: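 Gain-of-signal versus DMSO was measured as reporter transcripts quantified by RT-PCR, fluorescent labelling and capillary electrophoresis after 24 h chemical exposure. The cells were HepG2 expressing a chimeric zebrafish AR-GAL4, co-stimulated with 3 nM 6-alpha-fluorotestosterone.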
# [12] = ArunA_CellTiter_hNC: Viability Assessment in the ArunA Biomedical's Oris Neural Crest (hNC) Cell Migration Assay (AID 2283752)
# Procedure, shortened: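 hNC cells (H9 ESC-derived), 60,000/well, Matrigel, LIF + bFGF medium; 16 h 37C attachment; 72 h compound in test medium; CellTiter Aqueous One read-out; loss-of-signal vs DMSO baseline.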
# [13] = ArunA_CellTiter_hNP: Viability Assessment in the ArunA Biomedical's Oris Neural Crest (hNC) Cell Migration Assay (AID 2283753)
# Procedure, shortened: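 Viability read with CellTiter 96 Aqueous One after 72 h chemical exposure of human hNP1 neuroprogenitors, which were plated on Matrigel in LIF/bFGF medium 16 h beforehand. Endpoint fitted in positive direction relative to DMSO.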
# [14] = ArunA_Migration_hNP: ArunA Biomedical's Oris Neuroprogenitor (hNP) Cell Migration Assay (AID 2283754)
# Procedure, shortened: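 Readout is calcein-AM fluorescence (ex494/em517) of cells migrating into the detection zone, relative to DMSO. hNP1 cells (H9-derived) grown on Matrigel behind stoppers 16 h, then stoppers pulled and chemical applied 72 h; cytochalasin D as control.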
# [15] = ArunA_Migration_hNC: ArunA Biomedical's Oris Neural Crest (hNC) Cell Migration Assay (AID 2283755)
# Procedure, shortened: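 Calcein-AM fluorescence (ex494 nm/em 517 nm) in the stopper-defined detection zone quantifies migration of hNC cells after 72 h chemical exposure; 60,000 cells/well plated on Matrigel with LIF and bFGF, 16 h pre-incubation. DMSO baseline.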
# [16] = ArunA_NOG_NucleusCount: ArunA Biomedical's Neurite Outgrowth (NOG) Assay for Nucleus Count (AID 2283756)
# Procedure, shortened: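 Viable neuron count, from Hoechst nuclei passing size and intensity gates, imaged at 20x on differentiated H9-derived human neurons. Exposure lasted 48 h from seeding; activity was scored relative to DMSO.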
# [17] = ArunA_NOG_NeuriteLength: ArunA Biomedical's Neurite Outgrowth (NOG) Assay for Neurite Length (AID 2283757)
# Procedure, shortened: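 Total neurite length per neuron, from traced βIII-tubulin-labelled processes longer than 10 um on viable Hoechst-gated cells, was scored as decrease from DMSO. Cells were hESC (H9)-derived neurons given 48 h chemical exposure immediately after seeding.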
# [18] = ArunA_NOG_NeuritesPerNeuron: ArunA Biomedical's Neurite Outgrowth (NOG) Assay for Neurites Per Neuron (AID 2283758)
# Procedure, shortened: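 Differentiated human H9-derived neurons exposed to chemicals for 48 h from seeding, then stained with Hoechst and βIII-tubulin/DyLight 488. Automated imaging counted neurites (processes >10 um) per valid neuron; loss of signal versus DMSO scored.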
# Sequence of Luciferin 4-monooxygenase (Photinus pyralis) (P08659 whole entry, looked up): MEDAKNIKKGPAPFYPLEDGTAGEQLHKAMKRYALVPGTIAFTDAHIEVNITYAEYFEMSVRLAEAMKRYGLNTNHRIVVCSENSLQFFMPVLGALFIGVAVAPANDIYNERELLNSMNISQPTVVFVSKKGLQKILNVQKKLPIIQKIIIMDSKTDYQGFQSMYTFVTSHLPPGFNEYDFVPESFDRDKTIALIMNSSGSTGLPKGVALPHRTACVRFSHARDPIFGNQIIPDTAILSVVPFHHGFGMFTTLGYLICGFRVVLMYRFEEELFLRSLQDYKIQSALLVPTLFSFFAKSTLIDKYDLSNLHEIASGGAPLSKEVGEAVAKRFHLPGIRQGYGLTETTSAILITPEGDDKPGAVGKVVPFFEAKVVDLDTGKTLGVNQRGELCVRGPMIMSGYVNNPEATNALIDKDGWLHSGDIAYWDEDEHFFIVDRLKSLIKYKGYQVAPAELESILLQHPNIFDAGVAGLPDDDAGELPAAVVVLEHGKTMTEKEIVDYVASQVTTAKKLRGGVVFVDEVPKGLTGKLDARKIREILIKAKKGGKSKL
# Sequence of zebrafish Estrogen Receptor (ESR1), esr1 (gene 259252) (P57717 whole entry, looked up, the tested form may be a part): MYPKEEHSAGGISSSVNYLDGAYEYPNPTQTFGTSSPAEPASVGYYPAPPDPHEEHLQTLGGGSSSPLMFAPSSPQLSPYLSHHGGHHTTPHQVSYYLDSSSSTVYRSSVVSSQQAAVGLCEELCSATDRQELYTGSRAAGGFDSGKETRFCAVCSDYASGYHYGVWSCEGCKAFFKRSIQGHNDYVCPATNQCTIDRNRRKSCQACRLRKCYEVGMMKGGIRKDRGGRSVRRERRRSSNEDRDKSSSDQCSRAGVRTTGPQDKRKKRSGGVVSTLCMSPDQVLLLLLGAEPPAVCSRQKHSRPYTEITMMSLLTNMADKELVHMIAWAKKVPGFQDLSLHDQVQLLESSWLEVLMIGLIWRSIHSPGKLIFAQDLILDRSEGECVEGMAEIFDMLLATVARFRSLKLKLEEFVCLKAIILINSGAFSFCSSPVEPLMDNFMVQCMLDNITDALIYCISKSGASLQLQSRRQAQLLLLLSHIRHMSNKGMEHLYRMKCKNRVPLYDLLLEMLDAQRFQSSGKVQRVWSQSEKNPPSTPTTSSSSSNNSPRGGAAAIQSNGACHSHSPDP
smiles,measurement,setting,value
COC(=O)CCCC(=O)OC,AC50,[1],62.7 µM (active)
same,outcome,[2],inactive
Oc1ccc(O)cc1,AC50,[1],15.6 µM (active)
same,AC50,[2],2.69 µM (active)
same,outcome,[3],inactive
O=C1CCCCC1,outcome,[1],inactive
same,outcome,[2],inactive
same,outcome,[4],inactive
CC(C)OC(=O)C(C)(C)Oc1ccc(C(=O)c2ccc(Cl)cc2)cc1,AC50,[1],1.78 µM (active)
same,outcome,[5],inactive
same,outcome,[6],inactive
same,outcome,[2],inactive
same,AC50,[4],35.4 µM (active)
N[C@@H](Cc1c[nH]c2ccccc12)C(=O)O,outcome,[1],inactive
same,outcome,[5],inactive
same,outcome,[6],inactive
same,outcome,[4],inactive
CC(COCC(C)OC(=O)c1ccccc1)OC(=O)c1ccccc1 (configuration not stated),AC50,[1],7.06 µM (active) and 4.45 µM (active)
same,outcome,[5],inactive
same,outcome,[6],inactive
same,outcome,[2],inactive
CC(=O)CC(c1ccccc1)c1c(O)c2ccccc2oc1=O (configuration not stated),AC50,[1],39.6 µM (active)
same,outcome,[5],inactive
same,outcome,[6],inactive
same,outcome,[2],inactive
same,outcome,[4],inactive
O=Cc1ccccc1C=O,AC50,[1],1.15 µM (active)
same,outcome,[5],inactive
same,outcome,[6],inactive
same,AC50,[3],53.8 µM (active)
same,AC50,[4],79.2 µM (active)
Oc1ccccc1O,AC50,[1],60.1 µM (active)
same,outcome,[2],inactive
same,outcome,[3],inactive
same,AC50,[4],18 µM (active)
CC(=O)O[C@]1(C(C)=O)CC[C@H]2[C@@H]3C=C(Cl)C4=CC(=O)[C@@H]5C[C@@H]5[C@]4(C)[C@H]3CC[C@@]21C,AC50,[1],15.2 µM (active)
same,outcome,[2],inactive
same,AC50,[7],35.6 µM (active)
same,AC50,[8],13.1 µM (active)
same,AC50,[9],18 µM (active)
same,AC50,[4],87.1 µM (active)
O=C(O)CN(CC(=O)O)CC(=O)O,outcome,[1],inactive
same,outcome,[5],inactive
same,AC50,[6],14.8 µM (active)
same,AC50,[10],13 µM (active)
same,outcome,[4],inactive
O=C(O)c1cccnc1,outcome,[1],inactive
same,outcome,[5],inactive
same,outcome,[6],inactive
same,outcome,[10],inactive
same,outcome,[4],inactive
Cc1cc(SC2=C(O)C[C@@](CCc3ccc(N)cc3)(C(C)C)OC2=O)c(C(C)(C)C)cc1CO,AC50,[1],16.4 µM (active)
same,outcome,[2],inactive
same,outcome,[3],inactive
same,AC50,[4],50 µM (active)
CCc1nc(N)nc(N)c1-c1ccc(Cl)cc1,AC50,[1],64.5 µM (active)
same,AC50,[5],30.7 µM (active)
same,AC50,[6],30.6 µM (active)
same,AC50,[10],31.1 µM (active)
same,AC50,[4],50 µM (active)
CCc1cc(C2=C(C(=O)O)N(c3ccccc3C(F)(F)F)S(=O)(=O)c3ccccc32)cc2c1OCO2,outcome,[1],inactive
same,outcome,[5],inactive
same,outcome,[6],inactive
same,outcome,[10],inactive
same,outcome,[4],inactive
CCN(CC)CCOc1ccc(C(=C(Cl)c2ccccc2)c2ccccc2)cc1,AC50,[1],1.56 µM (active)
same,AC50,[5],6.22 µM (active)
same,AC50,[6],1.17 µM (active)
same,AC50,[10],2.53 µM (active)
same,AC50,[2],37.8 µM (active)
same,outcome,[11],inactive
same,outcome,[7],inactive
same,outcome,[8],inactive
same,outcome,[9],inactive
same,AC50,[4],13.1 µM (active)
CCC(C)N(C)C(=O)c1cc2ccccc2c(-c2ccccc2Cl)n1 (configuration not stated),AC50,[1],16.3 µM (active)
same,outcome,[5],inactive
same,outcome,[6],inactive
same,outcome,[2],inactive
same,AC50,[4],45.7 µM (active)
Cc1cc(Cc2ccc(N)c(C)c2)ccc1N,AC50,[1],88.5 µM (active)
same,outcome,[5],inactive
same,outcome,[6],inactive
same,outcome,[10],inactive
same,outcome,[3],inactive
same,outcome,[4],inactive
O=[Si]=O,outcome,[1],inactive
same,outcome,[2],inactive
CN(C)CCCN1c2ccccc2Sc2ccc(Cl)cc21,AC50,[1],6.24 µM (active)
same,AC50,[5],3.51 µM (active)
same,AC50,[6],0.751 µM (active)
same,AC50,[10],0.897 µM (active)
same,AC50,[2],33.7 µM (active)
same,AC50,[4],22.2 µM (active)
CCCCCCCCCCCCCCOS(=O)(=O)O,AC50,[1],15.3 µM (active)
same,AC50,[2],32.8 µM (active)
same,outcome,[3],inactive
same,AC50,[4],68 µM (active)
CS(=O)(=O)c1ccc([C@@H](C[C@H]2CCC(=O)C2)C(=O)Nc2cnccn2)cc1Cl,outcome,[1],inactive
Cc1ccc(-c2cc(C(F)(F)F)nn2-c2ccc(S(N)(=O)=O)cc2)cc1,AC50,[1],8.82 µM (active)
same,outcome,[5],inactive
same,outcome,[6],inactive
same,AC50,[12],70.4 µM (active)
same,AC50,[13],76.5 µM (active)
same,AC50,[14],81.9 µM (active)
same,AC50,[15],78.7 µM (active)
same,AC50,[16],7.13 µM (active)
same,AC50,[17],12.9 µM (active)
same,AC50,[18],13.9 µM (active)
same,AC50,[4],17.7 µM (active)
CC(=O)[C@@]1(O)CC[C@H]2[C@@H]3CCC4=CC(=O)CC[C@]4(C)[C@H]3CC[C@@]21C,AC50,[1],36.1 µM (active)
same,AC50,[5],62 µM (active)
same,AC50,[6],80 µM (active)
same,AC50,[10],73.4 µM (active)
same,outcome,[2],inactive
CCCC[C@H]1CN(CC2CCOCC2)C(=O)OC12CCN(C1(C)CCN(C(=O)c3c(C)ncnc3C)CC1)CC2,outcome,[1],inactive
same,outcome,[5],inactive
same,outcome,[6],inactive
same,outcome,[10],inactive
same,outcome,[4],inactive
Cc1ccc(C(C)(C)C)c(O)c1,AC50,[1],92.9 µM (active)
same,outcome,[5],inactive
same,outcome,[6],inactive
same,AC50,[10],15 µM (active)
same,outcome,[2],inactive
same,outcome,[3],inactive
same,outcome,[4],inactive
CCCCCCCCCC[N+](C)(C)[O-],outcome,[1],inactive
same,outcome,[5],inactive
same,AC50,[6],25 µM (active)
same,AC50,[10],22.1 µM (active)
same,outcome,[4],inactive
